This is a sample that favours compounds with a hit; in the whole collection about 3.8% have one here.
Jurkat NFkB inh: inhibitors of induced NF-kB luciferase reporter, primary screen, TCR NF-kB activation inhibitor project, cell-based, luminescence, uHTS. Jurkat, PMA/ionomycin-induced NF-kB luciferase reporter. inhibition, % at 4 µM. 330,000 compounds, 0.53% hits; in the data active = inhibition above about 50%
Gli-Sufu block: Gli-Sufu pathway antagonists, primary screen, luciferase luminescence, Sufu-KO-LIGHT cells, uHTS | Sufu-KO-LIGHT fibroblasts, Gli luciferase reporter luminescence | inhibition, % at 5 µM | 340,000 compounds, 0.74% hits | AID 588413, 2011;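 active = inhibition above about 55%, limit read from the data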;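 also: 0% = DMSO-treated cells and 100% = wells with medium but no cells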
Mdm2-MdmX inh: inhibitors of human Mdm2-MdmX association, primary screen, cell-based, luminescence, split luciferase, SaOS-2, uHTS; Protein Mdm4 (Homo sapiens) + E3 ubiquitin-protein ligase Mdm2 (Homo sapiens), …; SaOS-2 split-luciferase Mdm2/MdmX complementation; inhibition, % at 8 µM; 330,000 compounds, 3% hits; AID 485346, 2010;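 active = inhibition of at least 50% at 8 µM in the primary screen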
Target sequence (O15151 whole entry, looked up): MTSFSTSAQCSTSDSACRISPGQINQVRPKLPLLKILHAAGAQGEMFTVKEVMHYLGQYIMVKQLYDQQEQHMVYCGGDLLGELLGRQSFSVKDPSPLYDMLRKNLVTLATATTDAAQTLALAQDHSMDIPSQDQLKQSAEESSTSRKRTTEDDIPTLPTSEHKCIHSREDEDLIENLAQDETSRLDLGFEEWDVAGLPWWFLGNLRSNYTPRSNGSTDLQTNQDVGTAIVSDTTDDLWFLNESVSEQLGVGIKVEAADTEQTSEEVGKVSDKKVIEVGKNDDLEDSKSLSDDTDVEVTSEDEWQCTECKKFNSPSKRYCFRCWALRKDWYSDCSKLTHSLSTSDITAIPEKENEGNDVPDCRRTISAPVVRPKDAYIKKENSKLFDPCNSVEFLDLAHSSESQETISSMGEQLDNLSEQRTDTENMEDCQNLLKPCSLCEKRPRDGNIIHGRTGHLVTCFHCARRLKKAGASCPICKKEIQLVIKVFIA
Target sequence (Q00987 whole entry, looked up): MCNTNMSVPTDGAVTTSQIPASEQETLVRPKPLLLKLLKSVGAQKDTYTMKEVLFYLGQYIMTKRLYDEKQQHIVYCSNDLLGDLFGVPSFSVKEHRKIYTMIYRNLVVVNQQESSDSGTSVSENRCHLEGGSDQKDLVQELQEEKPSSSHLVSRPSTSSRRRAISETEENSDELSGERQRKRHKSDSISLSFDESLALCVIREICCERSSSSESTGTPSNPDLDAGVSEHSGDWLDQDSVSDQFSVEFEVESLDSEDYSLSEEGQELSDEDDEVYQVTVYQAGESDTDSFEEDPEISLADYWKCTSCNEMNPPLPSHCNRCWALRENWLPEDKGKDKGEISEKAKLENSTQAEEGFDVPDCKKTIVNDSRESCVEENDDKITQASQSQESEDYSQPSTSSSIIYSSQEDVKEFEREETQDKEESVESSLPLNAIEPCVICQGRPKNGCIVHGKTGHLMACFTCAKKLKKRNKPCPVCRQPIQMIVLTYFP
697 NFkB inh: inhibitors of PMA/ionomycin-induced NF-kB reporter, 697 cells, primary screen, B-cell NF-kB inhibitor project, cell-based, luminescence, uHTS | 697 B-cell NF-kB luciferase reporter, 16 h | inhibition, % at 4 µM | 330,000 compounds, 0.33% hits; in the data active = inhibition above about 35%
Shn3 3UTR inh: reduction of Shn3 3'UTR firefly luciferase signal, primary screen, Schnurri-3 inhibitor project, cell-based, Clone20 osteoblasts, set 2; Clone20 osteoblast Shn3 3'UTR firefly luciferase, 24 h; inhibition, % at 12.5 µM; 360,000 compounds, 0.52% hits; AID 588674, 2011;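 active = mean inhibition of at least 75% with every replicate also reaching 75%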;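 also: 0% = median of neutral control wells and 100% = pilot-screen positive control compound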
Mdm2-MdmX conf: Mdm2-MdmX complex disruptors, retested hits, confirmation, luminescence, single concentration; shares compounds with Mdm2-MdmX inh; Mdm2-MdmX binding, luminescent assay; inhibition, % at 8 µM; 10,000 compounds, 55% hits; AID 489028, 2010; in the data active = inhibition above about 40%
Full FLuc ctr: full-length luciferase signal inhibition, confirmation, counter-screen for Mdm2/MdmX interaction inhibitor project, cell-based, single concentration, SaOS-2 | inhibition, % at 8 µM | 6,200 compounds, 77% hits | shares compounds with Mdm2-MdmX inh | AID 504607, 2011 | SaOS-2 full-length luciferase counterscreen, luminescence;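 active = mean inhibition at 8 µM reaching about 37%, which flags the compound as non-specific, limit read from the data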;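 also: p53-null SaOS-2 cells with luciferase driven by a doxycycline-inducible promoter; compound on cells about two nights before reading with doxycycline added after day one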
Numbers without * were called inactive; ? = inconclusive; nt = no result given.

SMILES | Jurkat NFkB inh | Gli-Sufu block | Mdm2-MdmX inh | 697 NFkB inh | Shn3 3UTR inh | Mdm2-MdmX conf | Full FLuc ctr
COc1cc(OC)c(OC)cc1CCC(C)NCCC(c1ccccc1)c1ccccc1 (centres undefined) | 4 | 2 | 64* | -5 | ? | 50* | 60*
Cc1c(Br)ccc(NC(=O)Cn2nc(-c3cccs3)ccc2=O)c1C | -3 | -2 | 5 | 5 | -7 | nt | nt
COC(=O)C1=C(C(=O)OC)[C@@H]2N(Cc3ccccc3)c3ccccc3[C@@]23C[C@@H](C(=O)OC)N(C(=O)c2ccc(Br)cc2)C3=N1 | 33 | 0 | 96* | 13 | 97* | 86* | 53*
NS(=O)(=O)c1ccc(CCNS(=O)(=O)c2cccc(C(=O)O)c2)cc1 | -3 | 5 | 7 | 11 | -8 | nt | nt
C=CCN1c2ccccc2[C@]23C[C@@H](C(=O)OC)N(C(=O)c4ccc(Br)cc4)C2=NC(C(=O)OC)=C(C(=O)OC)[C@H]13 | -9 | -3 | 96* | 0 | 41 | 68* | 53*
COc1cccc(CN(C)C(=O)C(CCSC)NS(=O)(=O)c2ccc3c(c2)OCCO3)c1OC (centres undefined) | 23 | 42 | 67* | 33 | 21 | 56* | 72*
Cc1cccc(NC(=O)C(=O)NCC2CCCN2S(=O)(=O)c2ccccc2)c1 (centres undefined) | -7 | -11 | 18 | -10 | 1 | nt | nt
COC(=O)c1c(C(=O)OC)c(-c2ccc(Br)cc2)n2c1CS(=O)C2 (centres undefined) | -10 | -2 | 17 | -13 | 8 | nt | nt
Cc1cc(C2(c3ccc(O)c(C)c3)C(=O)Nc3ccccc32)ccc1O | -15 | -12 | 57* | -3 | 32 | 39 | nt
Cc1cc(NC(=O)C(C)SCC(=O)N(Cc2ccccc2)c2ccccc2)no1 (centres undefined) | 8 | 4 | 67* | -13 | 2 | 45* | 110*
O=C(NCCC1CCCCN1S(=O)(=O)c1ccccc1)C(=O)NCc1ccncc1 (centres undefined) | -10 | 45 | -20 | 34 | -4 | nt | nt
Cc1ccc(C(=O)N2CCN(C(=O)c3ccco3)CC2)cc1NC(=O)c1ccco1 | -25 | 25 | -5 | 4 | 1 | nt | nt
COc1ccc(-n2nnnc2S(=O)(=O)Cc2ccc(C(=O)O)cc2)cc1 | -1 | 11 | 40 | 15 | 2 | nt | nt
COc1ccc(C(=O)N(C)c2c(C)n(C)n(-c3ccccc3)c2=O)cc1OC | 14 | -1 | 11 | -2 | 6 | nt | nt
COc1ccc(-n2nc3c(N4CCC(C(=O)NCc5ccccc5C)CC4)nnc(C)c3c2C)cc1 | 2 | 1 | 100* | -50 | 24 | 98* | 51*
O=C(OCC(=O)N1CCN(c2ccccc2)CC1)c1ncc(Cl)c(Cl)c1Cl | 22 | -8 | 4 | 11 | 6 | nt | nt
Cc1ccc(NC(=O)CCNS(=O)(=O)c2ccccc2F)cc1S(=O)(=O)N1CCOCC1 | 4 | -7 | -8 | -2 | 6 | nt | nt
Cc1ccnc(NC(=O)c2ccccc2NC(=O)c2ccc(Cl)cc2Cl)c1 | 41 | 27 | 64* | -57 | 11 | 57* | 66*
CN(Cc1ccc(F)cc1)C(=O)CN1CCN(S(=O)(=O)c2ccc3c(c2)OCCCO3)CC1 | nt | nt | nt | nt | -14 | nt | nt
Fc1cc(NC(=S)NCc2ccc(CNC(=S)Nc3ccc(Cl)c(F)c3)cc2)ccc1Cl | -7 | -4 | 50* | 10 | 27 | 5 | nt
CCc1nc(N2CCN(C(C)=O)CC2)c2c3c(sc2n1)CC(C(C)(C)C)CC3 (centres undefined) | 7 | 13 | 72* | -49 | 82 | 25 | 63*
COC(=O)CN(C(=O)CSc1nnc(-c2cccc(OC)c2)o1)c1ccc(OC)cc1 | -8 | -6 | 6 | -11 | 4 | nt | nt
COc1ccc(C(=O)NCCN2CCOCC2)cc1S(=O)(=O)Nc1ccc(C)cc1 | 3 | -5 | 11 | 17 | -8 | nt | nt
O=C(Cc1sc(-c2ccccc2Cl)nc1-c1ccccc1)Nc1ccc(F)cc1 | -8 | 9 | 64* | 26 | -2 | 24 | nt
N=c1c2c(-c3ccccc3)c(-c3ccccc3)n(Cc3ccco3)c2ncn1CCN1CCOCC1 | -6 | 19 | 55* | -29 | 53 | 33 | nt
SMILES | Jurkat NFkB inh | Gli-Sufu block | Mdm2-MdmX inh | 697 NFkB inh | Shn3 3UTR inh | Mdm2-MdmX conf | Full FLuc ctr
Cc1ccc(NC(=O)c2cc(F)c(F)cc2Cl)nc1 | -71 | -90 | -85 | -52 | -33 | nt | nt
Cc1nc(NS(=O)(=O)c2ccccc2)sc1C(=O)N/N=C/c1ccccc1 | -10 | 4 | 2 | 9 | -28 | nt | nt
C[C@@H]1CC[C@]2(C(=O)O)CC[C@]3(C)C(=CCC4[C@@]5(C)CC[C@H](O)[C@@](C)(C(=O)O)C5CC[C@]43C)C2[C@]1(C)O (some centres undefined) | -9 | -9 | -4 | 18 | -15 | nt | nt
Cc1cc(-c2ccccc2)nc(N2CCN(c3ccccn3)CC2)n1 | 0 | 8 | 59* | -63 | -11 | 24 | nt
Cc1ccc(-c2ccc(/C=C(\C#N)C(=O)Nc3cc(C)nn3-c3ccccc3)o2)cc1 | -4 | nt | 54* | 0 | nt | 4 | nt
CN(C)CCNC(=O)COc1ccc(C23CC4CC(CC(C4)C2)C3)cc1 | -5 | 6 | 66* | 6 | -25 | 23 | nt
CCc1nc2c(OCCn3cccc3)cccn2c1N(C)C(=O)c1ccco1 | nt | nt | nt | nt | -25 | nt | nt
O=C(Nc1ccc(Cl)c(C(F)(F)F)c1)NC1CC2CCCC(C1)N2Cc1ccccc1 (centres undefined) | -4 | 37 | 83* | -13 | nt | 52* | 60*
N#CCCN(C(=O)COC(=O)CNC(=O)c1cccs1)c1ccc(F)cc1 | -10 | 1 | 10 | 7 | -1 | nt | nt
COC(=O)c1ccccc1NC(=O)CN1CCC(C(=O)c2ccc3c(c2)OCCO3)CC1 | 5 | 2 | 62* | -9 | 28 | 60* | 99*
Cc1nc(SCc2nc3ccccc3[nH]2)c2oc3cc(Br)ccc3c2n1 | -3 | 13 | 65* | -6 | 0 | 12 | nt
O=C(CCCN1C(=O)/C(=C/c2ccccc2)SC1=S)Nc1cccc(O)c1 | 3 | 4 | 100* | 17 | 0 | 93* | 58*
Cc1ccc2nc(NC(=O)/C=C/c3ccc4c(c3)OCO4)sc2c1 | 3 | 47 | 78* | 3 | 4 | 22 | nt
C/C(=C\[C@@H](NP(=O)(c1ccccc1)c1ccccc1)c1ccccc1)CO[Si](c1ccccc1)(c1ccccc1)C(C)(C)C | 14 | 7 | 76* | 11 | 8 | 10 | nt
C=CCn1c(COc2ccccc2)nnc1SC(C)C(=O)N/N=C/c1cc(Cl)ccc1O (centres undefined) | 16 | 10 | 65* | 17 | ? | 60* | 31
N#C/C(=C\Nc1ccc2cn[nH]c2c1)c1nc(-c2ccccc2)cs1 | nt | 1 | nt | nt | 5 | nt | nt
O=C(O)Cc1ccc(NC(=O)Cc2ccc3ccccc3c2)cc1 | 0 | 3 | 0 | -91 | -8 | nt | nt
CCOC(=O)N1CCN(C(=O)c2ccc(Cn3c(=S)[nH]c4cc5c(cc4c3=O)OCO5)cc2)CC1 | 22 | 2 | 27 | -10 | 8 | nt | nt
